The values that follow come from PubChem BioAssay (NCATS).

Test [1] in a line: Cell Viability - BJ (AID 421; calls by dose curve;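 note: potency is the fitted concentration of half-maximal effect; cells exposed to compound for 40 hours at 37 °C before readout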). The following applies: BJ fibroblast viability, qHTS. An outline of the steps: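 Cytotoxicity in human BJ foreskin fibroblasts is scored as loss of cellular ATP after a 40-hour exposure, measured by luciferase luminescence. Controls are DMSO and 100 uM tamoxifen.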
The nature of test [2]: Cell Viability - Jurkat (AID 426;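 active = dose-dependent loss of cell ATP signal giving a full or clear fitted curve, ranked by lower potency value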;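 note: potency is the fitted concentration of half-maximal effect; cells exposed to compound for 40 hours at 37 °C before ATP read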). As to conditions: qHTS. An outline of the steps: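 qHTS, 1536-well; Jurkat E6-1, 5000 cells/well, complete medium; cpd 40 hr, 37 °C; CellTiter-Glo 20 min RT; luminescence. AC50 by Hill fit.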
A short description of test [3]: Cell Viability - Hek293 (AID 427;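 active = compounds whose dose-response curve shows a full or clear partial loss of cell viability, called from curve shape rather than a numeric limit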;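 note: potency is the fitted concentration of half-maximal effect; cells exposed to compound for 40 hours at 37 °C before reading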). The following applies: qHTS. An outline of the steps: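 qHTS, human embryonic kidney (adenovirus-transformed) cells; 40 hr cpd, 37 °C; CellTiter-Glo ATP luminescence. Norm: DMSO = 0, 100 uM tamoxifen = 100% inhibition. Hill-fit AC50.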
In general terms: In qHTS, concentration-response curves come from the screen itself.

Test [4] is described as follows: Cell Viability - SK-N-SH (AID 435; calls by dose curve;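 note: potency is the fitted concentration of half-maximal effect; compound exposure lasted 40 h at 37 °C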). As to conditions: SK-N-SH neuroblastoma cell viability qHTS. An outline of the steps: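 Cells seeded at 1500 per well and incubated 5 hr at 37 °C. Compound added, then 40 hr at 37 °C. CellTiter-Glo added, 20 min at room temperature, luminescence read.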
Test [5] is described as follows: Cellular Toxicity (caspase-3) Jurkat (AID 655).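 Note: cells exposed to compound for 16 h at 37 °C before reading.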 As to conditions: Jurkat caspase-3 activation, luminescence; caspase-3 activation: at 92.2 µM (top of the series), DMSO = 0%, tamoxifen = 100%. An outline of the steps:
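Caspase 3/7 activation is scored as increased luminescence in Jurkat cells cultured with compound for 16 hours in complete medium. AC50 values come from Hill fits of qHTS concentration-response data normalized to DMSO and 100 uM tamoxifen controls.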

A short description of test [6]: Cellular Toxicity (caspase-3) SHSY5Y (AID 657). The following applies: SH-SY5Y caspase-3 activation, DMSO zero, 10 µM staurosporine = 100%; series mostly up to 91.7 µM. An outline of the steps: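 Cells plated and incubated 5 h at 37 °C, dosed over a concentration range, incubated 16 h, then given Caspase-Glo 3/7 reagent for 1 h at room temperature before luminescence reading. Staurosporine (10 uM) defined full stimulation.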

A short description of test [7]: Cellular Toxicity (caspase-3) BJ (AID 658). As to conditions: BJ fibroblasts, luminescence, normalized: DMSO 0%, staurosporine 100%; series mostly up to 91.7 µM. An outline of the steps: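 Luminescent aminoluciferin-substrate cleavage reports caspase 3/7 activity in normal human BJ fibroblasts after 16 hr compound exposure at 37 °C. Normalized to DMSO (basal) and 10 uM staurosporine (100%); AC50 from Hill fit of concentration-response.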

A short description of test [8]: Cellular Toxicity (caspase-3) N2a (AID 665).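 Note: compound exposure lasted 16 h at 37 °C before readout.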 As to conditions: N2a cells, luminescence, normalized: DMSO 0%, 10 µM staurosporine 100%; series mostly up to 92.2 µM. An outline of the steps: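 N2a cells, 1500/well, 5 h settle at 37 °C; cpd 16 h, 37 °C; Caspase-Glo 3/7, 1 h RT; luminescence. Norm: DMSO = 0, 10 uM staurosporine = 100%. AC50, Hill fit.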
Test [9] is described as follows: Cellular Toxicity (caspase-3) Renal Proximal Tubule (AID 667).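 Note: cells exposed to compound for 16 hours at 37 °C before detection.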 As to conditions: renal proximal tubule cells; series mostly up to 91.7 µM. An outline of the steps:
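In qHTS format, rat primary proximal tubule cells seeded at 1000 per well are exposed to compounds for 16 hours at 37 °C. An increase in Caspase-Glo 3/7 luminescence indicates caspase activation.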

The nature of test [10]: MultiTox-Fluor Cytotoxicity Assay - LYMP1-001 - Dead Cells (AID 946). As to conditions: LYMP1-001 lymphoblastoid cells, dead-cell protease fluorescence; series mostly up to 92.2 µM. An outline of the steps:
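Seed 2500 LYMP1-001 cells/well, incubate 5 hr at 37 C; add compound, 16 hr at 37 C; add MultiTox-Fluor reagent, 60 min RT; read dead-cell fluorescence Ex/Em=485/520. Normalize to DMSO and 15 uM tetraoctylammonium bromide.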

Test [11] is described as follows: Cell Viability - LYMP1-002 - Assay at 16 hr (AID 948).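 Note: 0% = DMSO alone and full effect = 92 µM tetraoctylammonium bromide.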 As to conditions: LYMP1-002 lymphoblastoid cell viability; series mostly up to 92.2 µM. An outline of the steps: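 Acute cytotoxicity is scored as a concentration-dependent fall in intracellular ATP in a human lymphoblastoid line (LYMP1-002) after 16 hr compound exposure at 37 C, measured by luciferase luminescence.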

The nature of test [12]: MultiTox-Fluor Cytotoxicity Assay - LYMP1-003 - Dead Cells (AID 961). Note: nearly all actives have a fitted effect of over 70% in size. The following applies: LYMP1-003 lymphoblastoid cells, dead-cell protease fluorescence; series mostly up to 92.2 µM. An outline of the steps: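 LYMP1-003 lymphoblastoid, 2500 cells/well, 5 hr settle then 16 hr cpd at 37 C; MultiTox-Fluor reagent 60 min RT; Ex/Em 485/520 dead-cell signal; norm. DMSO = 0%, 15 uM tetraoctylammonium bromide = 100%; Hill AC50.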

A short description of test [13]: Cell Viability - LYMP1-003 - Assay at 24 hr (AID 963).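 Note: plate controls were DMSO only for no effect and tetraoctylammonium bromide positive control for full effect.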 As to conditions: LYMP1-003 lymphoblastoid cell viability; series mostly up to 92.2 µM. An outline of the steps:
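Cells seeded at 2500/well, 5 hr at 37 C; compounds added; 24 hr at 37 C; CellTiter-Glo added, 30 min room temperature; luminescence read. Decrease in ATP taken as cytotoxicity, AC50 from Hill modelling.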

The nature of test [14]: Cell Viability - LYMP2-013 (AID 970).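 Note: cells exposed to compound for 24 h at 37 °C; 0% = DMSO only and full inhibition = tetraoctylammonium bromide control; nearly all actives have a fitted effect of over 55% in size.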 As to conditions: LYMP2-013 lymphoblastoid cells viability; series mostly up to 92.2 µM. An outline of the steps:
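qHTS; 2500 lymphoblastoid cells/well; 5 hr 37 C settle; cpd 24 hr 37 C; CellTiter-Glo, 30 min RT; luminescence. AC50 = Hill fit.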

Test [15] in a line: Cell Viability - LYMP2-016 (AID 984).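 Note: cells exposed to compound for 24 hours at 37 °C; % is set by controls: 0 for no effect and ±100 for the full control effect; nearly all actives have a fitted effect of over 55% in size.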 As to conditions: LYMP2-016 lymphoblastoid cell viability, qHTS; series mostly up to 92.2 µM. An outline of the steps:
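Acute toxicity in a Coriell human lymphoblastoid line is scored as loss of intracellular ATP over 24 h of treatment in complete medium. CellTiter-Glo signal is fitted across concentrations with the Hill equation to give AC50.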

A short description of test [16]: Cell Viability - LYMP1-002 - Assay at 24 hr (AID 993). Note: % is set by controls: 0 for no effect and ±100 for the full control effect. As to conditions: LYMP1-002 lymphoblastoid cells viability; series mostly up to 92.2 µM. An outline of the steps:
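Cells plated 2500/well, 5 hr 37 C; compounds added, 24 hr 37 C; CellTiter-Glo added, 30 min RT; luminescence read. Tetraoctylammonium bromide positive control. Hill-equation AC50.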

The nature of test [17]: qHTS Assay for Identification of Small Molecule Inducers of Hypoxia Response (AID 2120; active = well fitted curve in the direction sought with a large enough effect in the signal ratio, with a control signal flat, not every such curve was filed as active; the % refers to the signal ratio; note: 0% is about no effect). The following applies: hypoxia response reporter cells, beta-lactamase ratio readout; series mostly up to 104 µM. An outline of the steps:
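ME-180 HRE-bla cells plated in Opti-MEM/0.5% dialyzed FBS, rested 4-5 h, then dosed with compound titrations by pin tool. After 17 h at 37 degrees C, CCF4 dye loaded 2.5 h at RT; 460/530 nm ratio gave %Activity and AC50.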

Test [18] has as its target Peroxisome proliferator-activated receptor alpha (Homo sapiens) (UniProt Q07869). The test can be described thus: qHTS assay for small molecule agonists of the peroxisome proliferator-activated receptor alpha (PPARalpha) signaling pathway (AID 651778). Note: % of control where 0% means no effect. The following applies: PathHunter PPARalpha complementation, chemiluminescence, 6 h; stronger effect = higher value. An outline of the steps:
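Cells plated at 2,000/well and held overnight at 37 C, 5% CO2, then compound added by pin tool for 6 hr; after PathHunter detection reagent and 60 min at room temperature, chemiluminescence from enzyme complementation was read.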

Test [19] is described as follows: qHTS assay for cell viability of HEK293 cells (AID 743288). Note: % is set by controls: 0 for no effect and ±100 for the full control effect; nearly all actives have a fitted effect of over 50% in size. The following applies: ATP luminescence (CellTiter-Glo), 18 h, stronger effect = lower value. An outline of the steps:
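The Tox21 protocol used parental HEK293 cells treated for 18 h at 37 C with compounds delivered by pintool; ATP-coupled luminescence after 30 min at room temperature gave viability.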

The nature of test [20]: qHTS assay for cell viability of the p53RE-bla HCT-116 cell line (AID 743292). Note: % is set by controls: 0 for no effect and ±100 for the full control effect; nearly all actives have a fitted effect of over 55% in size. As to conditions: p53RE-bla HCT-116 viability, ATP luminescence, 16 h; series mostly up to 95 µM. An outline of the steps:
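Luminescent ATP quantitation (CellTiter-Glo) served as the viability read-out; reagent was added after 16 h compound exposure at 37 C and read after 30 min at room temperature. Cells: p53RE-bla HCT-116, 4,000 per well.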

SMILES strings stand for the structures. Where “and” joins values, the source holds several entries; their conditions need not be identical. Equal values may be shown once. A number with no mark means an inactive call. Inconclusive results are not listed. Calls of active or inactive are those of the source. Unless noted, calls come from the whole dose curve; as a rule, active = well fitted curve in the direction sought with a large enough effect; inconclusive = small, poorly fitted or top-dose-only effect, or another doubt; inactive = no such curve, though single readings can be large; an effect the other way counts as inactive or inconclusive. Some results are limits rather than exact numbers.

Peroxisome proliferator-activated receptor alpha (Homo sapiens), sequence (Q07869 whole entry, looked up): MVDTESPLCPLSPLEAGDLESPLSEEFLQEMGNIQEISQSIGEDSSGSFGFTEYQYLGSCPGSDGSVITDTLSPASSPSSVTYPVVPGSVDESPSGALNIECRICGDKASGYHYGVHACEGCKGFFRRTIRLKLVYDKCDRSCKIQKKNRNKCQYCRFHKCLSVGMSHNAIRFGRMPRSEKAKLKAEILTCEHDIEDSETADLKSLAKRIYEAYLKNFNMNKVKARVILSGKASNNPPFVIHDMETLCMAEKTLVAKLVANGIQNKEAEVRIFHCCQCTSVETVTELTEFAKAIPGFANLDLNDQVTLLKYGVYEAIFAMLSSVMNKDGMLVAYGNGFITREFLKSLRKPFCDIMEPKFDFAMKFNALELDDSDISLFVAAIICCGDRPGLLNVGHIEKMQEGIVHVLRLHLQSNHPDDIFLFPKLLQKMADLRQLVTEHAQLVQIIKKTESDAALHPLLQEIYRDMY

Turning to `CC(C)(C)C(O)(CCc1ccc(Cl)cc1)Cn1cncn1` (stereo not given), the Potency in test [1], in [2], in test [3] and in test [4] was above 92 µM in each case. For the same molecule, in test [5], the caspase-3 activation was 2.58%. Further, the outcome in test [6], in test [7], in test [8], in test [9], in test [10] and in test [11] was inactive. Further, the outcome in test [13] was inactive. For the same molecule, the Potency result in test [12], in test [14], in [15], in test [16], in test [17] and in test [20] was “inactive” in each case. Further, the max response is -3.73% and 1.11% in test [18]; -1.87% and -20% in test [19].
For `[O-][Cl+]O`, the Potency in test [1], in test [2], in [3] and in test [4] was above 92 µM in each case. Also, the caspase-3 activation in [5] was 0.134%. The call in [6], in test [7], in test [8], in [9], in test [10] and in [11] was inactive. Besides, the outcome in test [13] was inactive. Besides, the Potency result in test [12], in [14], in test [15], in [16], in test [17] and in test [20] was “inactive” throughout. In addition, the max response in [18] is 0.737%; in [19] it was -2.54%.
As to `CCC[N+](=O)[O-]`, the Potency in test [1], in [2], in [3] and in test [4] was above 92 µM each time. Besides, the caspase-3 activation in test [5] was -1.47%. The result in test [6], in test [7], in test [8], in test [9], in test [10] and in [11] was inactive. The molecule was called inactive in [13]. Further, the Potency result in [12], in test [14], in test [15], in [16], in test [17] and in test [20] was “inactive” in each case. The max response was -0.431% in test [18] and 2.89% in test [19].
On to `CCCCNC(=O)n1c(NC(=O)OC)nc2ccccc21`, for which the Potency was above 92 µM in [1], 3.28 µM (active) in test [2], above 92 µM in test [3] and above 92 µM in test [4]. Further, the caspase-3 activation in test [5] was 7.08%. In addition, the call in test [6], in test [7], in [8], in test [9], in [10] and in test [11] was inactive. Further, the molecule was called inactive in test [13]. For the same molecule, the Potency result in test [12], in [14], in [15], in [16], in [17] and in [20] was “inactive” in each case. The max response in test [18] is 0.197% and 0.6%; in test [19], -16.4% and -17.6%.
For `O=Cc1ccc(Cl)cc1Cl`, the Potency in test [1], in [2], in test [3] and in test [4] was above 92 µM throughout. In test [5], the caspase-3 activation was 8.63%. Also, the call in test [6], in test [7], in test [8], in test [9], in test [10] and in test [11] was inactive. Further, in [13], the molecule was classed as inactive. Further, the Potency entry in [12], in [14], in test [15], in test [16], in test [17] and in test [20] was “inactive” throughout. The figures for the max response in test [18] and in test [19] were -4.79% and -8.13%, respectively.
As for `Cc1ccc(N)cc1C`, the Potency in test [1], in [2], in [3] and in test [4] was above 92 µM in each case. The caspase-3 activation in test [5] was 0.158%. For the same molecule, the result in test [6], in test [7], in [8], in [9], in test [10] and in test [11] was inactive. Also, the molecule was classed as inactive in test [13]. The Potency result in [12], in test [14], in test [15], in test [16], in test [17] and in [20] was “inactive” each time. In addition, the max response is -0.229% in test [18] and 0.786% in test [19].
